# Experimental data: paper PMC4552634, “A New Set of Chemical Starting Points with Plasmodium falciparum Transmission-Blocking Potential for Antimalarial Drug Discovery” (PLoS ONE, 2015)
# Read-outs that look alike come from different tables or passages of the source. About 3,200 (25%) of roughly 13,000 compounds showed an effect of 50% or more. Some of the results follow.
# Test system: P. falciparum stage V gametocytes
# Parameters: BacTiter-Glo ATP luminescence viability of purified stage V gametocytes in 384-well plates, per cent inhibition versus DMSO
# Conditions: 48 h, 5 µM, inhibitor
Structure (SMILES),% Inhibition [%],% Inhibition (% Inhibition) [%]
C=CCOc1ccc(C2C(C(=O)OC)=C(C)NC3=C2C(=O)c2ccccc23)cc1OC (stereo not drawn) [TCMDC-125383],-17.47,
Cn1nccc1C(=O)NCCNCc1ccc(-c2ccc(-c3nc4cc(C(F)(F)F)ccc4[nH]3)s2)cc1.O=C(O)C(F)(F)F [TCMDC-133018],-29.18,
CCCCC(NCC)c1ccc(OCCOc2ccc(C(CCCC)NCC)cc2)cc1 (stereo not drawn) [TCMDC-137612],115.6,
Nc1ncc(-c2ccsc2)c2ccc(-c3ccc4cn[nH]c4c3)cc12 [TCMDC-135299],100.9,
CC(=O)N/N=C/[C@H](CCc1ccccc1)NC(=O)[C@H](CC(C)C)NC(=O)c1ccc(F)cc1 [TCMDC-135965],1.649,
c1cc(CN2CCc3ccccc3CC2)cc(-c2c[nH]c3nc(NC4CCCC4)ncc23)c1 [TCMDC-133774],-80.37,
CCC(C)NS(=O)(=O)c1ccc2nc(Nc3ccc(C)cc3)n(C(C)C(C)(C)C)c2c1 (stereo not drawn) [TCMDC-136230],-32.2,
O=C(Nc1cc(Cl)ccc1O)c1ccc(Oc2ccc(C(=O)Nc3cc(Cl)ccc3O)cc2)cc1 [TCMDC-124084],-31.23,
COc1cc2c(C3CCN(CC4CCC(NC(=O)/C=C/c5ccc(Cl)c(Cl)c5)CC4)CC3)c[nH]c2cn1 (stereo not drawn) [TCMDC-140245],13.08,
Cl.OCCNc1nc(Nc2ccccc2)nc2ccccc12 [TCMDC-123749],91.01,
CC(=O)N(Cc1nc(-c2cc(C(F)(F)F)cc(C(F)(F)F)c2)cs1)c1c(C)cccc1C [TCMDC-135641],20.05,
Cc1[nH]c(C)c(-c2ccc(OCc3cccc(C(F)(F)F)c3)nc2)c(=O)c1Br [TCMDC-135656],74.31,
O=C(O)C(F)(F)F.O=C(O)Cc1ccc(-c2c[nH]c3ncc(-c4cccc5ncccc45)cc23)cc1 [TCMDC-136372],46.28,
COC(=O)c1ccc(CC(C)NCC(O)c2cccc(C(F)(F)F)c2)cc1 (stereo not drawn) [TCMDC-131438],,6.787
COC(=O)c1ccc(C[C@@H](C)NC[C@H](O)c2cccc(C(F)(F)F)c2)cc1 [TCMDC-131458],,35.35
O=C(NCCCCN1CCC(c2cccc3ccccc23)CC1)c1ccc(-c2ccc(C(F)(F)F)cn2)cc1 [TCMDC-138570],-25.01,
O=C(Nc1ccccc1)N(Cc1cccc(-c2ccc(CNCCc3ccccc3)cc2)c1)C1CCN(Cc2ccccc2)CC1 [TCMDC-140588],106.9,

Structure (SMILES),% Inhibition [%],% Inhibition (% Inhibition) [%]
COC(=O)c1ccc(C[C@@H](C)NC[C@H](O)c2cccc(C(F)(F)F)c2)cc1 [TCMDC-131475],,15.4
COc1ccc(CCNC(=O)c2cc(C)ccc2O)cc1-c1ccc(C(C)(C)C)cc1 [TCMDC-136184],6.315,
Cc1cc(NCCc2ccc(O)cc2)nc(NCC(c2ccccc2)c2ccccc2)n1 [TCMDC-138305],99.17,
Cc1noc(C)c1-c1cccc(CNCc2ccc(-c3ccc(-c4nc5cc(F)ccc5[nH]4)cc3)cc2)c1.O=C(O)C(F)(F)F [TCMDC-133057],12.39,
CCCCCCn1c2c(c(=N)c3c1CCC3)CCCC2 [TCMDC-124215],19.97,
CS(=O)(=O)Cc1ccc(Nc2nccc(-c3c(-c4cccc(C(=O)Nc5c(F)cccc5F)c4)nn4ccccc34)n2)cc1 [TCMDC-135742],-95.17,
CCOc1cc(Cl)c(C(C)NC(=O)c2ccccc2)cc1OCC (stereo not drawn) [TCMDC-123744],73.45,
c1ccc(CN2CCN(CCCCNc3c4ccccc4nc4ccccc34)CC2)cc1 [TCMDC-138009],101.2,
CCn1c(-c2nonc2N)nc2c(Cl)ncc(O[C@H](CCN)c3ccccc3F)c21 [TCMDC-133566],-5.634,
CCOc1ccc(C(=O)Nc2ccc(-c3nc4ccccc4[nH]3)cc2)cc1[N+](=O)[O-] [TCMDC-125221],-12.2,
CN1CC=C(c2c[nH]c3ccc(-c4ccccc4)cc23)CC1 [TCMDC-138962],-5.151,
Cc1cc2c(cc1C(F)(F)F)N(C(=O)Nc1cc(OCCN(C)C)cc(C(F)(F)F)c1)CC2 [TCMDC-139873],27.41,
CN1CCN(c2ccnc3ccc(NC(=O)Nc4ccc(Cl)c(Cl)c4)cc23)CC1 [TCMDC-139321],12.28,
CCN(CCO)Cc1ccc(-c2ccc(NS(=O)(=O)c3cccc4cccnc34)cc2)cc1 [TCMDC-136477],-29.46,
O=C(c1ccc(Cl)cc1)N1CCOC(CCN2CCC(c3ccccc3)CC2)(c2ccc(Cl)c(Cl)c2)C1 (stereo not drawn) [TCMDC-135351],-32.03,
O=C1C(c2ccccc2)=C(Nc2cccc(OC(F)(F)C(F)F)c2)c2ccccc21 [TCMDC-125498],65.78,
